Screening results: PubChem, several laboratories
Peg3 promoter – Peg3 promoter activity inhibition | HeLa PEG-Prom luciferase reporter, luminescence, overnight | inhibition, % at 20 µM | 360,000 compounds, 1.7% hits;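 active = inhibition of at least 50% at 20 µM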
HIF-2a block – inhibitors of HIF-2a. inhibition, % at 18.8 µM. 360,000 compounds, 0.72% hits. 786-0 RCC cells HIF-2a reporter, luciferase luminescence, overnight. AID 624352;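 active = inhibition of the luminescence signal of 40% or more relative to plate controls, in a single-dose primary screen at 18.75 µM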
LMP1 NFkB inh – inhibitors of Epstein-Barr LMP1-induced NF-kappaB reporter | inhibition, % at 12.5 µM | 350,000 compounds, 0.69% hits | LMP1-induced NF-kappaB luciferase reporter cells, luminescence; in the data active = inhibition above about 41%;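 also: 0% = neutral control wells and 100% = reference inhibitor control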
Shn3 3UTR inh – Schnurri-3 reporter inhibition in Clone20 osteoblasts; Clone20 osteoblast Shn3 3'UTR firefly luciferase, 24 h; inhibition, % at 12.5 µM; 360,000 compounds, 0.52% hits; AID 588674;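 active = mean inhibition of at least 75% with every replicate also reaching 75%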;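 also: 0% = median of neutral control wells and 100% = pilot-screen positive control compound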
KKLEB tox – counter-screen for CF NF-kB inhibitors: cytotoxicity; KKLEB CF airway cells viability, ATPlite luminescence, overnight; active compounds read low; cells stimulated with P. aeruginosa culture filtrate; activity change (cytotoxicity), % at 5 µM; 360,000 compounds, 0.36% hits; AID 602141;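 active = corrected activity change at or below -50% at 5 µM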
CF NFkB inh – blocks PAF-induced NF-kB reporter in cystic fibrosis cells; inhibition, % at 5 µM; KKLEB NF-kB-GFP reporter, GFP fluorescence overnight; 360,000 compounds, 0.86% hits;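 active = at least 50% inhibition at 5 µM, scaled per plate between neutral and stimulator controls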;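 also: PAF is a Pseudomonas aeruginosa culture filtrate used as stimulus; plate controls were PAF-stimulated DMSO wells for no effect and unstimulated DMSO wells for full effect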
Mdm2-MdmX confirm – Mdm2/MdmX (human) interaction inhibition, confirmed. shares compounds with HIF-2a block. SaOS-2 split-luciferase Mdm2/MdmX complementation, luminescence. inhibition, % at 8 µM. 740 compounds, 99% hits;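 active = mean inhibition of the luminescence signal across two replicates at or above 26 percent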
HIF-2a conf – HIF-2a inhibition, single concentration confirmation; shares compounds with HIF-2a block; 786-0 RCC cells, HIF-2a luciferase reporter luminescence, overnight; inhibition, % at 18.8 µM; 1,800 compounds, 56% hits; AID 651580;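 active = mean inhibition across four replicates of at least 40 percent at the single tested concentration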
HIF-1a cs – HIF-1a inhibition counter-screen for HIF-2a hits. shares compounds with HIF-2a block. MiaPaCa-2 HIF-1a luciferase reporter, desferoxamine, overnight. inhibition, % at 18.8 µM. 1,800 compounds, 72% hits. AID 651589;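 active = mean inhibition of the reporter signal across four replicates at the single tested dose of 50% or more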
* marks the source's active call; other numbers are inactive results; · = no result shown. This is a sample that favours compounds with a hit; in the whole collection about 2.9% have one here.

SMILES	Peg3 promoter	HIF-2a block	LMP1 NFkB inh	Shn3 3UTR inh	KKLEB tox	CF NFkB inh	HIF-2a conf	HIF-1a cs	others
O=C(CCl)Nc1ccc(-c2ccccc2)cc1	104*	15	11	45	-16	33	·	·	Mdm2-MdmX confirm=102*
Cc1ccc(C(=O)C2C(=O)C3CCC2C3)cc1 (stereo unspecified)	38	46*	·	-14	13	-22	2	10
COc1ccc(-c2sc3cc(OC)ccc3c2-c2ccc(OCCN3CCCCC3)cc2)cc1	·	5	·	·	·	·	·	·
COc1cc(-c2c(CCO)sc3ccccc23)cc(OC)c1OC	·	-5	·	·	·	·	·	·
Cc1scc(C(=O)N/N=C/c2ccc([N+](=O)[O-])o2)c1C	9	61*	5	38	6	-12	62*	84*
O[C@@H]1[C@@H](O)C=C2CCN3Cc4cc5c(cc4[C@H]1C23)OCO5 (stereo partly specified)	63*	51*	10	20	32	57*	40*	103*
Cc1nc(C(N)=O)c(N)n1CCc1ccccc1	-11	5	-1	-16	12	-14	·	·
O=C1Nc2cccnc2N(C(=O)CCl)c2ccccc21	63*	42*	-52	18	-1	6	9	5
CC(NC(=O)CN(c1cccc(C(F)(F)F)c1)S(=O)(=O)c1ccc(Cl)c([N+](=O)[O-])c1)c1ccccc1 (stereo unspecified)	104*	78*	8	5	13	-10	10	103*
Cc1nc2cc(-c3ccc(Cl)cc3)nn2c(C)c1CCC(=O)NCc1ccco1	-54	81*	6	59	-4	-8	87*	48
O=c1c2ccccc2nc(/C=C/c2ccc([N+](=O)[O-])o2)n1CCCO	104*	80*	84*	96*	-8	-2	54*	106*
O=C(CCS(=O)(=O)c1ccccc1)Nc1nc2cc3c(cc2s1)OCCO3	-87	-88	5	-30	-23	45	·	·
COc1ccc(-c2cc(N)n(S(=O)(=O)c3c(F)c(F)c(F)c(F)c3F)n2)cc1OC	110*	86*	16	83	-13	32	99*	104*
Cc1ccnc(N/C=C(/NC(=O)c2ccccc2)C(=O)N/N=C\c2ccc(F)cc2)n1	16	66*	58*	94*	2	-2	69*	88*
O=c1[nH]cnc2c1ncn2C1OC(CO)C(O)C1O (stereo unspecified)	-6	-2	4	2	16	1	·	·
O=C(CN1C(=O)c2ccccc2S1(=O)=O)c1ccc(OC(F)F)cc1	56*	52*	82*	74	5	-3	75*	64*
N#Cc1ccc(CSc2nnc3[nH]c(=O)cc(N)n23)cc1	11	7	6	4	14	1	·	·
CCOC(=O)c1ccc2nc(NC(C)=O)sc2c1	-211	-213	-15	-64	-8	7	·	·
CC(=O)NC(c1ccc(F)cc1)c1cccnc1 (stereo unspecified)	-6	19	2	10	15	-12	·	·
CC(=O)Nc1ccc(NC(=O)CCNC(=O)c2ccccc2Cl)cc1	7	29	-6	-27	0	11	·	·
C=C1C(=O)OC2C=C(CO)C3OC3C3OC3(C)CC(OC(=O)/C(=C/C)COC(C)=O)C12 (stereo unspecified)	106*	85*	70*	93*	-92*	82*	93*	107*
CC1CN(S(=O)(=O)c2csc(C(=O)Nc3ccccc3)c2)CC(C)O1 (stereo unspecified)	8	0	13	13	12	7	·	·
O=c1c(C(c2ccccc2)c2c(O)nc3n(c2=O)CCS3)c(O)nc2n1CCS2	10	10	-2	-5	-8	2	·	·
CCOC(=O)COc1ccc(S(=O)(=O)N2CCc3ccccc3C2)cc1	8	44*	3	-7	-10	16	15	-2
COc1cc(/C=C/c2ccc3cccc(O)c3n2)cc(Br)c1OC	-175	-215	2	0	8	12	·	·
SMILES	Peg3 promoter	HIF-2a block	LMP1 NFkB inh	Shn3 3UTR inh	KKLEB tox	CF NFkB inh	HIF-2a conf	HIF-1a cs	others
COc1ccccc1-c1ccc(SCC(=O)NC2CCCC2)nn1	7	-4	-5	7	-9	15	·	·
Cc1c(C)c2ccc(OCc3ccc(C(=O)O)o3)c(C)c2oc1=O	-41	50*	2	8	-4	11	5	-38
Cc1ccc(CNCC(=O)Nc2ccc(C)cc2Br)cc1	-30	-44	-16	-1	8	12	·	·
O=C(NCc1ccccc1)C(=O)Nc1cccc(C(=O)O)c1	31	58*	67*	30	0	-6	71*	-38
CCOc1ccc(CNC(=O)CCS(=O)(=O)c2ccc3c(c2)NC(=O)CO3)cc1OC	1	1	2	2	-6	11	·	·
CCCC(=O)OCCNc1cc(SCCC(=O)OC)c2nonc2c1[N+](=O)[O-]	25	23	1	8	-2	22	·	·
CN1CCN(c2ccc(CNC(=O)C3(C)Cc4c(-c5ccc(C(N)=O)cc5)ccnc4O3)cc2)CC1 (stereo unspecified)	-21	20	·	0	-5	24	·	·
COc1cc(/C=C/C(=O)N2CCCN(C(=O)/C=C/c3cc(OC)c(OC)c(OC)c3)CC2)cc(OC)c1OC	4	5	-1	0	7	-29	·	·
CCS(=O)(=O)c1ncc(Cl)c(C(=O)Nc2ccc(S(=O)(=O)N3CCC(C)CC3)cc2)n1	105*	86*	8	99*	-105*	98*	99*	103*	Mdm2-MdmX confirm=103*
CCc1ccc(/C=C2\SC(=S)N(CCCC(=O)Nc3ccc(C(=O)O)cc3)C2=O)cc1	-9	-34	37	27	7	8	·	·
CC(C)Cn1cnc2c(c(-c3ccccc3)c(-c3ccccc3)n2Cc2ccco2)c1=N	104*	58*	7	3	-15	13	16	102*
CC(=O)Nc1ncnc2c1c(-c1ccc(Cl)cc1)nn2C(C)(C)C	28	48*	18	34	-16	38	43*	49
O=C(CCc1ccccc1)Nc1ccc(S(=O)(=O)NC2=NCCCCC2)cc1	-5	3	2	-14	9	-26	·	·
